Only some compounds are listed: those with a hit (about 7% of all), similar ones and a draw of the others.
BAZ2B block: qHTS Assay for Inhibitors of BAZ2B | Bromodomain adjacent to zinc finger domain protein 2B (Homo sapiens), Q9UIF8 | AlphaScreen BAZ2B-H3K14Ac peptide displacement | Potency, µM (top dose mostly 114 µM), without a hit: at the top dose activity change, negative = inhibition, actives largely listed as inhibitors | hit rate 4.4% among 360,000 | AID 504333, 2011; further: potency means the concentration at half of the fitted maximal effect; on the % scale 0 is the no-effect control and ±100 the full control effect; nearly all actives have a fitted effect of over 60% in size
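Complex of BAZ2B and biotin-H3K14Ac (50 nM apiece) forms over 30 min at RT, then faces library compounds up to 110 uM for another 30 min; AlphaScreen beads added, 20 min dark incubation, luminescence read.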
HP1b binding inh: HTS for Inhibitors of HP1-beta Chromodomain Interactions with Methylated Histone Tails; AID 540317, 2011; hit rate 0.56% among 390,000; AlphaScreen HP1-beta / biotin-H3K9me3 peptide binding; Chromobox protein homolog 1 (Homo sapiens), P83916; Potency, µM (doses to about 114 µM), for inactives: top-dose activity change, negative = inhibition, hits mostly inhibitors; further: potency means the concentration at half of the fitted maximal effect; nearly all actives have a fitted effect of over 70% in size
Target sequence (P83916 whole entry, looked up): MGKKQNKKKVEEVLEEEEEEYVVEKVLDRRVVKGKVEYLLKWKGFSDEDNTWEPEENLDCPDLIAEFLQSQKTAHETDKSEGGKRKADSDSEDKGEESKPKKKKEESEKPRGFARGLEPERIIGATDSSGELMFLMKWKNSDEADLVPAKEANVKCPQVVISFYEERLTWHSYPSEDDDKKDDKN
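AlphaScreen: HP1-beta (50 nM) preformed 30 min with biotin-H3(1-18)K9me3 peptide (50 nM) in PBS pH 7.4, 0.01% Tween-20. Compound added for 30 min at RT, then streptavidin donor/nickel chelate acceptor beads (10 ug/mL) for 30 min.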
PLK1 PBD block: qHTS for Inhibitors of PLK1-PDB (polo-like kinase 1 - polo-box domain): Primary Screen | Serine/threonine-protein kinase PLK1 (Homo sapiens), P53350 | Plk1 PBD binding of FITC phosphopeptide, fluorescence polarization | Potency, µM, for inactives: max response, negative = inhibition, actives largely listed as inhibitors | hit rate 2.8% among 360,000; further: potency means the concentration at half of the fitted maximal effect; series mostly up to about 57 µM; on the % scale 0 is the no-effect control and ±100 the full control effect; nearly all actives have a fitted effect of over 65% in size
JMJD2A Tudor: qHTS Assay for Inhibitors of JMJD2A-Tudor Domain; Potency, µM (series often up to 114 µM), inactives show at the highest dose activity change, negative = inhibition, hits mostly inhibitors; AlphaScreen JMJD2A-Tudor / H3K4me3 peptide binding; AID 504339, 2011; hit rate 4.4% among 390,000; Lysine-specific demethylase 4A (Homo sapiens), O75164; further: potency means the concentration at half of the fitted maximal effect; on the % scale 0 is the no-effect control and ±100 the full control effect; nearly all actives have a fitted effect of over 50% in size
PI5P4K alpha inh: qHTS for Inhibitors of phosphatidylinositol 5-phosphate 4-kinase (PI5P4K) | hit rate 1.2% among 330,000 | Phosphatidylinositol 5-phosphate 4-kinase type-2 alpha (Homo sapiens), P48426 | max response, % | PI5P4Kalpha enzyme, ADP-Glo luminescence, 60 min; stronger effect = lower value; active means max response of -50% or lower; inconclusive means between -30% and -50%; inactive means -30% or higher; further: value at the top dose of about 77 µM; on the % scale 0 is the no-effect control and ±100 the full control effect
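Enzyme plus substrate dispensed, test compounds pinned in, then ATP (5 microM final) added. After 60 min at RT, ADP-Glo reagent 1 for 45 min and reagent 2 for 30 min preceded luminescence imaging.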
KAT2A inh: qHTS Assay for Inhibitors of GCN5L2; Histone acetyltransferase KAT2A (Homo sapiens), Q92830; GCN5L2 HAT assay, ThioGlo1 CoA-SH fluorescence; Potency, µM (highest dose often 58.9 µM), without a hit: at the top dose activity change, negative = inhibition, hits mostly inhibitors; hit rate 0.21% among 390,000; AID 504327, 2011; further: potency means the concentration at half of the fitted maximal effect; on the % scale 0 is the no-effect control and ±100 the full control effect
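Enzyme at 20nM final was mixed with library compounds for 15 min at room temperature. Peptide H3(1-25) at 75uM, acetyl-CoA at 70uM and ThioGlo1 at 50uM were then added. Plates were read immediately and after 20 min (Ex340nm/Em540nm).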
* = called active by the depositor; ? = inconclusive; . = no result shown; [ ] = dose if it differs, or a comment. Unless noted, the call rests on the fitted dose curve; in most records, active means well fitted curve in the direction sought with a large enough effect; inconclusive means small, poorly fitted or top-dose-only effect, or another doubt; inactive means no such curve, though single readings can be large; an effect the other way counts as inactive or inconclusive.

SMILES	BAZ2B block	HP1b binding inh	PLK1 PBD block	JMJD2A Tudor	PI5P4K alpha inh	KAT2A inh
Cc1ccc(OC(=O)CSc2nnc(-c3cccs3)o2)cc1C	0%	36%	.	-4%	.	-3%
COc1cc(CN2CCN(C(O)(c3ccccc3)c3ccccc3)CC2)cc(OC)c1OC	?	-13%	-6%	25µM*	7	?
CC(=O)c1cccc(N=Nc2c(C)[nH]c3ccccc23)c1	35µM*	-31%	-4%	?	5	-7%
O=C(CNC(=O)c1ccc(Cl)cc1)OC1CCOC1=O (centres undefined)	-3%	-2%	24µM*	-17%[11.4 µM]	3	3%
CC1=C(C(=O)OCc2ccccc2)C(c2cccc3ccccc23)NC(=O)N1CCCC(=O)O (centres undefined)	-2%	19%	-1%	-25%	-86*	-6%
CC(=O)N1CC(C)Sc2ccc(S(=O)(=O)NCCc3cccc(C)c3)cc21 (centres undefined)	-19%	18%	12µM*	?	-20	-2%
COc1cc(CN2CCCC(CO)(Cc3cccc(Cl)c3)C2)cc2c1OCO2 (centres undefined)	14%	5%	21µM*	-9%[11.4 µM]	2	-5%
O=C(N/N=C/c1cc(Br)c(O)c(Br)c1)c1cc2c(ccc3ccccc32)o1	40µM*	?	21µM*	79µM*	-103*	?
C[C@@H]1CCCCO[C@@H](CN(C)C(=O)Nc2ccccc2)[C@@H](C)CN([C@H](C)CO)C(=O)c2cc(N(C)C)ccc2O1	.	.	-19%	.	4	.
COc1ccc(C2c3c(n(C)c4ccccc34)C(=O)N2CC(=O)Nc2ccc(C)cc2Cl)cc1 (centres undefined)	-28%	-10%	.	-29%	.	-3%
C#CCOCCOCCOCCNc1nc(N2CCN(C(=O)CCCCCCCCCCNC(=O)[C@@H](CCSC)n3cc(CCO)nn3)CC2)nc(N2CCN(C(=O)CCCCCCCCCCNC(=O)[C@@H]([C@H](C)O)n3cc(C)nn3)CC2)n1	?	46%	-15%	-15%	14	-5%
Cc1ccccc1OCC(=O)NCC(c1cccs1)N1CCOCC1 (centres undefined)	5%	4%	1%	-2%	1	-3%
CCCCN(CC)CCNC(=O)CN1C(=O)COc2ccc(S(=O)(=O)N3CCOCC3)cc21	-5%	21%	.	-14%	.	-3%
C#CCOCCOCCOCCNc1nc(N2CCN(C(=O)[C@H]([C@@H](C)CC)n3cc([C@@H](N)CC(C)C)nn3)CC2)nc(N2CCN(C(=O)[C@H](Cc3cc4ccccc4[nH]3)n3cc([C@@H](N)Cc4ccc(O)cc4)nn3)CC2)n1	50µM*	-29%	-16%	56µM*	-25	-4%
CCCCCCCN1N=C(C)C(C(=O)c2ccccc2)C1=O (centres undefined)	?	5%	-6%	50µM*	2	6%
COc1ccccc1CNCc1ccc(OC)c2ccccc12	.	-16%	?	18µM*	-5	.
COc1cccc2c(=O)c(C(=O)O)c[nH]c12	?	34%	-4%	79µM*	.	-3%
O=C(Oc1ccc(Br)cc1C(=S)N1CCOCC1)c1ccc(F)cc1	?	-36%	12µM*	-36%	-11	?
NS(=O)(=O)c1ccc(CCNC(=O)CSc2ccsc2[N+](=O)[O-])cc1	-33%	16%	-26%	-29%	-67*	-2%
O=C(OCc1nc2ccccc2[n+]([O-])c1C(=O)c1ccccc1)c1ccco1	-27%	-9%	-3%	-9%	2	2%
COc1ccc(N2CCN(C(=O)CNC(=O)c3ccc4ccccc4c3)CC2)cc1	-4%	47%	-2%	-8%	4	3%
Cc1cc2c(s1)c1cnn(Cc3ccc(Cl)c(F)c3)c(=O)c1n2C	.	.	.	-25%	.	.
COCc1nnc(NC(=O)C2CCN(C(=O)c3ccco3)CC2)s1	-2%	-16%	27µM*	13%	-19	-4%
COC(=O)C1=C(C)NC(=O)C1(NC(=O)c1ccccc1C)C(F)(F)F (centres undefined)	1%	31%	.	2%	.	-4%
Cc1ccc(NC(=O)CN2C(=O)NC(C)(CC(C)C)C2=O)c(Br)c1 (centres undefined)	.	9%[57 µM]	4%	1%	-5	2%
Nc1n[nH]c(=S)n1/N=C1/C(=O)Nc2ccccc21	-25%	16µM*	27µM*	2.5µM*	-89*	7.1µM*

Source: PubChem
